Bioassay records (PubChem BioAssay)
Sampled rows, rich in hits. Any-hit rate of the full collection: about 8.7%.
Sfp inh: inhibitors of Bacillus subtilis Sfp phosphopantetheinyl transferase; Biochemical Sfp PPTase activity, qHTS; 3.5% of 310,000 active; Potency, µM, without a hit: largest response in the series, negative = inhibition, most hits filed as inhibitors; Q9F4F7;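 note: the enzyme is Sfp with the accession as filed and its product quenches rhodamine fluorescence; 0% = enzyme reaction without inhibitor and -100% = no enzyme wells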
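Fluorescence-quenching assay with 15 nM Sfp, 5 uM rhodamine-CoA and 12.5 uM BHQ-2-labelled ybbR peptide in pH 7.6 Hepes/MgCl2 buffer. Enzyme was pre-incubated with compound for 15 min at room temperature. Rate was taken from the 30-min fluorescence change (525/598 nm).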
12-LOX inh: inhibitors of human 12S-lipoxygenase ALOX12; purified 12hLO, xylenol orange hydroperoxide absorbance; AID 1671190; 1.1% of 580,000 active; P18054; Potency, µM (top dose mostly 108 µM), inactives show at the highest dose activity change, negative = inhibition, most hits filed as inhibitors; note: % is set by controls: 0 for no effect and ±100 for the full control effect
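Purified human 12hLO (150 nM final) in 25 mM Hepes, 0.01% Triton X-100, pH 7.0 was preincubated 15 min at room temperature with compound. Then 40 uM arachidonic acid was added, 30 min. Hydroperoxide was read by Fe-XO absorbance ratio 573/405 nm.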
HP1b binding inh: blocks HP1-beta chromodomain binding to methylated histone tails; P83916; AlphaScreen HP1-beta / biotin-H3K9me3 peptide binding; Potency, µM (highest dose often 114 µM), without a hit: top-dose activity change, negative = inhibition, actives largely listed as inhibitors; 0.56% of 390,000 active; note: nearly all actives have a fitted effect of over 70% in size
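HP1-beta protein (50 nM final) preincubated 30 min at room temperature with biotinylated H3(1-18)K9me3 peptide (50 nM) in PBS pH 7.4, 0.01% Tween-20, then compound added for 30 min. AlphaScreen streptavidin donor/nickel chelate acceptor beads (10 ug/mL final), 30 min dark, luminescence read.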
BAZ2B block: BAZ2B (human) inhibition; Potency, µM (doses to about 114 µM), without a hit: at the highest dose activity change, negative = inhibition, most hits filed as inhibitors; AlphaScreen BAZ2B-H3K14Ac peptide displacement; Q9UIF8; 4.4% of 360,000 active; AID 504333; note: % is set by controls: 0 for no effect and ±100 for the full control effect; nearly all actives have a fitted effect of over 60% in size
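In this displacement format the biotinylated H3(5-23) peptide acetylated at Lys14 serves as ligand at 50 nM, with BAZ2B at 50 nM in PBS pH 7.4 containing 0.01% Tween-20. Donor and acceptor beads are 10 ug/mL final.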
JMJD2A Tudor inh: inhibitors of human JMJD2A Tudor domain; AlphaScreen JMJD2A-Tudor / H3K4me3 peptide binding; Potency, µM (titrated, usually from 114 µM), without a hit: at the highest dose activity change, negative = inhibition, hits mostly inhibitors; AID 504339; O75164; 4.4% of 390,000 active; note: % is set by controls: 0 for no effect and ±100 for the full control effect; nearly all actives have a fitted effect of over 50% in size
G9a block: G9a (human) methyltransferase inhibition; Potency, µM (series often up to 102 µM), for inactives: at the highest dose activity, negative = inhibition, actives largely listed as inhibitors; G9a H3K9 monomethylation, AlphaScreen, 2 h; 8.8% of 350,000 active; Q96KQ7; note: % is set by controls: 0 for no effect and ±100 for the full control effect; nearly all actives have a fitted effect of over 75% in size
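G9a (20 nM) was preincubated 15 min with compound, then reacted 2 h at room temperature with 500 nM biotin-H3K9 peptide and 20 µM SAM. Monomethyl-H3K9 detected by AlphaScreen using anti-H3K9me1 antibody.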
An asterisk follows results filed as active; ? = inconclusive; / = no result shown; [ ] = remark or other dose. Calls come from the whole dose curve; as a rule, active = well fitted curve in the direction sought with a large enough effect; inconclusive = small, poorly fitted or top-dose-only effect, or another doubt; inactive = no such curve, though single readings can be large; an effect the other way counts as inactive or inconclusive. Potency is the fitted concentration of half-maximal effect.

SMILES	Sfp inh	12-LOX inh	HP1b binding inh	BAZ2B block	JMJD2A Tudor inh	G9a block
CCCCN1/C(=C/c2cccc[n+]2C)Sc2cc(NC(C)=O)ccc21	-7%	?	15%	-29%	28µM*	45µM*
O=C(c1ccncc1)N1CCN(C(=O)c2ccncc2)CC1	-1%	17%	62%	8%	-1%	6%[12.7 µM]
COCc1nnc(NC(=O)CCCOc2ccccc2OC)s1	-16%	0%	-25%	-5%	50µM*	?
CCCCn1nnnc1CN1CCCC1c1ccc2c(c1)OCCO2 (configuration not stated)	/	-14%	/	/	/	/
COc1ccc(S(=O)(=O)N(CCC(=O)O)Cc2ccccc2)cc1	27%	-1%	22%	-23%	6%	-15%
CCC(NC(=O)c1cccs1)c1ccccc1 (configuration not stated)	/	7%	/	/	/	/
Cc1cccc(OC(C)C(=O)Nc2nc(-c3cccnc3)cs2)c1 (configuration not stated)	/	-1%	/	/	/	/
Cc1ccc2c(c1)c1c(n2CC(O)Cn2c(C)nc3ccccc32)/C(=N\O)CCC1 (configuration not stated)	1%	/	-10%	?	?	18µM*
CCOC(=O)c1cnc2c(C)cc(C)cc2c1Nc1ccc(O)cc1	/	3%	/	/	/	/
N#C/C(=C\c1ccc(-c2ccc(C(=O)O)cc2)o1)C(=O)Nc1ccccc1C(=O)O	/	?	-5%	?	79µM*	?
CCc1ccc(N2CC(c3noc(-c4ccccc4F)n3)CC2=O)cc1 (configuration not stated)	/	-4%	/	/	/	/
CC(C)(C)S(=O)CCC(=O)O (configuration not stated)	/	-13%	/	/	/	/
CCOc1cc2[nH]c(=O)n(CCCN3CCN(c4ccc(OC)cc4)CC3)c(=O)c2cc1OCC	9%	-10%	-22%	?	?	10µM*
CCOc1ccc(N2C(=O)CC(/C=C3/N(C)c4ccccc4C3(C)C)C2=O)cc1 (configuration not stated)	0%	-28%	8%	?	?	14µM*
OCCNc1nc(N2CCCCC2)nc2ccccc12	7%	?	44%	12%	-8%	/
Cc1ccc2nc(Cl)c3cc(C(=O)N(CCN(C)C)Cc4ccco4)sc3c2c1	-10%	-24%	?	/	45µM*	50µM*
COCCNC(=O)c1cc(S(=O)(=O)N(C)c2ccccc2OC)ccc1C	-11%	-5%	50%	-14%	-4%	28µM*
CCOC(=O)CSC1=C(C#N)C(c2ccc(Cl)cc2)C(C(=O)OC)C(=O)N1 (configuration not stated)	?	?	-12%	-7%	-15%	?
CCC1=NN(C(=O)c2cccc(Br)c2)C(O)(c2ccc(Br)cc2)C1 (configuration not stated)	-9%	?	2%	40µM*	?	26%[59 µM]
CCOc1cc(CNc2ccc(N3CCOCC3)cc2)cc(Br)c1OCC	-24%	32µM*	45µM*	18µM*	20µM*	25µM*
C=CCOc1ccccc1CNCCCN1CCOCC1	-19%	?	16%	-18%	-7%	-45%
Cc1cccc(OCc2n[nH]c(=S)n2C2CCCCC2)c1	6%	?	5%	-31%	?	1.8µM*
O=C(c1cccc(C(F)(F)F)c1)N1CCCCCCC1	/	4%	/	/	/	/
Brc1ccc(-c2ccn[nH]2)cc1	/	-2%	/	/	/	/
C=CCn1c(O)c(N=NC(=S)Nc2ccccc2F)c2ccccc21	-6%	-24%	?	?	10µM*	11µM*
SMILES	Sfp inh	12-LOX inh	HP1b binding inh	BAZ2B block	JMJD2A Tudor inh	G9a block
Cc1cc(NC(=O)Nc2ccc3c(ccn3C)c2)sn1	79µM*	-2%	-7%	/	?	32%[59 µM]
CCNc1oc(/C=C/c2cccc(OC)c2)nc1C#N	/	45µM*	/	/	/	/
O=C(NCCN1CCc2ccccc2C1)C1CC(=O)N(C2CCCC2)C1 (configuration not stated)	6%	17%	14%	?	89µM*	-36%[0.0925 µM]
COc1ccc(-c2[nH]c(-c3ccc(F)cc3)nc2SCC(=O)Nc2nccs2)cc1	/	-9%	/	/	/	/
O=C(Nc1ccc(S(=O)(=O)N2CCCC2)cc1)c1ccc(OCC2CCCO2)cc1 (configuration not stated)	10%	-2%	22%	-17%	-10%	-13%
COc1ccc(C(CNS(=O)(=O)c2cccc(F)c2)N2CCCC2)cc1 (configuration not stated)	/	-19%	3%	/	-28%	/
CCc1c(C)sc(NC(=O)c2cc(-c3ccc(OC)cc3)on2)c1C#N	/	-4%	9%	-3%	2%	10µM*
c1cc2c(cc1NC1CCCCCC1)OCO2	?	-2%	?	40µM*	50µM*	7.9µM*
NC(=O)c1ccccc1NC(=O)c1ccc2ccccc2n1	/	1%	/	/	/	/
CN(C)CCN(C(=O)c1ccc(N2C(=O)CCC2=O)cc1)c1nc2cc3c(cc2s1)OCO3	1%	-13%	18%	/	-15%	40µM*
COCCCNC(=S)NNC(=O)c1csc(C)n1	10%	111%	64%	79µM*	-32%	23%
Cn1c(CSCc2ccccc2)n[nH]c1=S	12%	-28%	12%	-8%	7.9µM*	7.9µM*
COc1cc(C)c(S(=O)(=O)Nc2cccc(-c3ccc(N4CCCC4)nn3)c2)cc1C	/	-1%	13%[57 µM]	-19%	-16%	9%[59 µM]
COc1ccc(-c2csc(Nc3ccc(S(=O)(=O)Nc4cc(OC)nc(OC)n4)cc3)n2)cc1	?	?	?	45µM*	?	-12%[59 µM]
Cc1c(NC(=S)NC(=O)c2ccccc2)c(=O)n(-c2ccccc2)n1C	/	427%	20%	/	10%	/
CC(C)(C)C(=O)N1CCC2(CC1)C(=O)NCN2Cc1ccc(Cl)cc1	/	-2%	/	/	/	/
